Screening results from PubChem.
Compounds with a hit are over-represented: about 1.8% of the library has one in this group of screens.
ABCB6 inh MLPCN = human ABCB6 transporter inhibition | Q9NP58 | K562-ABCB6 porphyrin accumulation, flow cytometry, 1 h; active compounds read low | fluorescence ratio to DMSO, % at 10 µM | actives 0.19% (n = 360,000) | AID 602162;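 active means fluorescence ratio to DMSO below 75%, the collection mean minus 3 SD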;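 further: signal is porphyrin accumulated inside mitochondria; 100% equals median channel fluorescence of DMSO control wells; lower ratio means ABCB6 inhibition with less porphyrin fluorescence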
NRP1-CendR mod = modulators of CendR peptide binding to human neuropilin-1; O14786; FAM-RPARPAR peptide binding to NRP-1, fluorescence polarization; inhibition, % at 25 µM; actives 0.85% (n = 360,000); AID 602438;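 active means inhibition or corrected inhibition above about 18%, plus a signal ratio from 0.5 to 1.5, limit read from the data, passing the limit was not always enough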
ARNT-TACC3 inh = disruptors of human ARNT/TACC3 interaction; Q9Y6A5; AlphaScreen His-ARNT PAS-B/GST-TACC3 binding, luminescence; TACC3 fragment carries E629A point mutation; inhibition, % at 9.99 µM; actives 0.66% (n = 390,000); AID 623870;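 active means mean inhibition of replicates at least 50% and at least half of replicates each reaching 50%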;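 further: 0% = complete ARNT plus TACC3 wells and 100% = ARNT alone without TACC3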
INS-1E GSIS act = primary screen for activators of insulin secretion dependent on glucose, INS-1E cells, GLuc reporter luminescence; actives 0.61% (n = 370,000); INS-1E GLuc reporter insulin secretion, 2-3 h; AID 743287; activation, % at 16.6 µM;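 active means lowest replicate activation of at least 40%, so every replicate reaches that level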;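 further: 0% = median of neutral control wells and 100% = median of IBMX positive control wells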
iPSC survival up = enhancers of human iPSC single-cell survival. hiPSC single-cell survival, ATPlite luminescence; 100% = ROCK inhibitor wells, 0% = DMSO. survival enhancement, % at 20 µM. actives 0.044% (n = 360,000). AID 602274; in the data active means survival enhancement above about 18%;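 further: cells exposed to compounds for 16 hours before the ATP read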
* marks the source's active call; other numbers are inactive results; nt = no result given; ! = not confirmed by another sample.

SMILES | ABCB6 inh MLPCN | NRP1-CendR mod | ARNT-TACC3 inh | INS-1E GSIS act | iPSC survival up
CCOC(=O)c1ccc(NC(=O)CN2CCc3ccccc3C2)cc1 | 92 | 38* | 35 | nt | -1
CCCOC(=O)C1NC(=O)N2C(C(=O)OCCC)C(C)(C)S[C@H]12 (some centres undefined) | 99 | 16 | -3 | -8 | 23*
COc1cc2cnc(-c3ccsc3)cc2cc1OC | 99 | -5 | 0 | 50* | -2
CO[C@H]1CN(C)C(=O)c2cc(NC(=O)CC(F)(F)F)ccc2OC[C@H](C)N(CC2CC2)C[C@H]1C | nt | nt | nt | -7 | nt
C[C@@H]1CN([C@@H](C)CO)C(=O)c2cc(NC(=O)Cc3cn(C)c4ccccc34)ccc2O[C@@H]1CN(C)C(=O)Nc1ccc(F)cc1 | nt | nt | nt | -5 | nt
Cn1c(SCC(=O)c2ccccc2)nnc1-c1ccc(O)cc1 | 98 | -4 | 2 | nt | -1
CCOC(=O)CSc1nnc2c3ccccc3n(C)c2n1 | 92 | 26* | -1 | nt | 0
C[C@@H]1CN([C@@H](C)CO)S(=O)(=O)c2ccc(C3=CCCCC3)cc2O[C@@H]1CN(C)S(=O)(=O)c1cn(C)cn1 | nt | nt | -6 | -14 | nt
O=C(Cc1ccccc1)N1CC(=O)N2[C@H](CO)[C@H](c3ccc(C#CCc4ccccc4)cc3)[C@H]2C1 | nt | nt | nt | -3 | nt
CC1=C(C(=O)N2CCCCCC2)CC(CC(=O)NCCCN(C)C)C(=O)N1CCCN1CCCC1=O (centres undefined) | 98 | 0 | nt | 7 | -2
CO[C@@H]1CN(C)C(=O)c2ccc(NC(=O)Nc3cccc(F)c3)cc2OC[C@@H](C)N(C(=O)C2CC2)C[C@H]1C | nt | nt | nt | -20 | nt
CCC(CC)c1nnc(NC(=O)c2cccc(S(=O)(=O)N3CCOCC3)c2)s1 | 100 | 26* | 6 | nt | 2
O=C(Nc1nnc(-c2ccccc2SCc2ccccc2F)s1)Nc1ccccc1F | 105 | 1 | 1 | 61* | 0
CC(=O)OC[C@H]1O[C@@H](Sc2cccc3cccnc23)[C@H](OC(C)=O)[C@@H](OC(C)=O)[C@H]1OC(C)=O | 98 | 7 | 64* | -10 | 0
COc1ccccc1N(C)S(=O)(=O)c1ccc(C(=O)N(CC(N)=O)C(C)C)cc1 | 102 | 25* | -3 | -3 | 0
Cc1ccc(C(=O)c2no[n+]([O-])c2C(=O)c2ccc(C)cc2)cc1 | 67* | 2 | -10 | -15 | -1
CCOC(=O)c1c(C)[nH]c(N=Nc2cccc(OC)c2)c1C | 97 | -5 | 7 | 0 | 0
CC(C)CC(COCc1ccc([N+](=O)[O-])cc1)N1CCN(C(=O)c2ccc(C(F)(F)F)cc2)CCC1=O (centres undefined) | 102 | 23* | -12 | -39 | 0
COc1cc(/C=N/Nc2cc(C)nc(NS(=O)(=O)c3ccc(C)cc3)n2)ccc1O | 101 | 1 | -5 | 46* | 2
c1ccc2c(c1)CC(N1CCCCC1)c1ccccc1S2 (centres undefined) | 102 | 41* | -52 | 22 | 0
CCc1ccc(S(=O)(=O)N2CC(=O)Nc3ccccc32)cc1 | 94 | 10 | 0 | 38 | 2
O=C(c1ccncc1)N1CC(=O)N2[C@H](CO)[C@@H](c3ccc(C#CCC4CCCC4)cc3)[C@@H]2C1 | nt | nt | nt | 22 | nt
CO[C@@H]1CN(C)C(=O)c2ccc(NC(C)=O)cc2OC[C@H](C)N(C(=O)CN(C)C)C[C@@H]1C | nt | nt | 3 | -3 | nt
O=C(CCN1C(=O)C2C3CCC(C3)C2C1=O)OCC(=O)c1ccccc1 (centres undefined) | 91 | -9 | -4 | -54 | 0
Cc1ccc(CN2CCN(Cc3cn(C)nc3C)CC2CCO)o1 (centres undefined) | 101 | -4 | nt | 4 | 22*
SMILES | ABCB6 inh MLPCN | NRP1-CendR mod | ARNT-TACC3 inh | INS-1E GSIS act | iPSC survival up
COc1ccc(C(=O)c2ccc(Br)cc2)cc1 | 99 | 6 | -1 | 84* | -1
COc1ccccc1NC(=O)COc1cccnc1[N+](=O)[O-] | 100 | -8 | 0 | 26 | 0
COc1ccc(CS(=O)(=O)/C(Cl)=C(/Cl)C(=O)Nc2ccc(OC)nc2)cc1 | 78 | 2 | 4 | nt | 37*
CCN=C1S/C(=C\c2sccc2C)C(=O)N1CC | 107 | -1 | 8 | 63* | 2
Cc1ccc(C(=O)N/C(=C\c2ccco2)C(=O)NCCCn2ccnc2)cc1C | 91 | -9 | 77* | -9 | 0
CCCNC(=O)[C@H]1[C@H](CO)[C@H]2Cn3c(cccc3=O)[C@@H]1N2C(=O)Nc1cc(F)ccc1F | nt | nt | 36 | 11 | nt
O=C(COC(=O)Cc1cccc(F)c1)NCCc1ccccc1 | 99 | -8 | -6 | nt | -2
